In PubChem BioAssay (NCI) one finds growth inhibition data, which are given here for six compounds.

This is part of a sample that, as a whole, favours compounds with a hit. Of some 79,000 tested, about 15% had one in any assay. Unmarked numbers belong to inactive results. The source made the active and inactive calls. Rule as the data show it: active = growth inhibition above about 70%; inactive = the rest.

Assay [1] in a line: NCI Yeast Anticancer Drug Screen. Data for the rad50 strain (AID 155).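 Also: 0% = growth of vehicle-only cultures of the same strain.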 The note with it: S. cerevisiae rad50 strain growth inhibition, hits give high values. The method in brief:
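DNA repair mutant yeast, compound exposure, growth read-out; inhibition is taken relative to vehicle.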

Assay [2] can be described thus: NCI Yeast Anticancer Drug Screen. Data for the mec2-1 strain (AID 157). The note with it: S. cerevisiae mec2-1 strain, hits give high values. The method in brief:
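Growth inhibition is read against vehicle-treated controls after compound exposure of the mec2-1 yeast strain, which is defective in DNA damage repair or cell cycle control.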

Assay [3] can be described thus: NCI Yeast Anticancer Drug Screen. Data for the sgs1 mgt1 strain (AID 161).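 Also: 0% = growth of cultures given vehicle only.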 The note with it: S. cerevisiae sgs1 mgt1 strain, hits give high values. The method in brief:
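Compounds are added to genetically altered yeast, and growth is compared with cultures given vehicle alone to give percent inhibition.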

Assay [4] can be described thus: NCI Yeast Anticancer Drug Screen. Data for the cln2 rad14 strain (AID 165).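 Also: 0% = growth equal to vehicle treated cultures.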 The note with it: S. cerevisiae cln2 rad14 strain, hits give high values. The method in brief: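 Growth inhibition, relative to vehicle-treated controls, is the read-out. The test organism is a yeast strain with defined genetic alterations, cln2 rad14.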
A short description of assay [5]: NCI Yeast Anticancer Drug Screen. Data for the bub3 strain (AID 167). The note with it: S. cerevisiae bub3 mutant strain, hits give high values. The method in brief: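 In this screen, a yeast mutant lacking normal mitotic checkpoint function is challenged with compound. Relative growth versus vehicle gives the inhibition value.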
Assay [6] is described as follows: NCI Yeast Anticancer Drug Screen. Data for the mlh1 rad18 strain (AID 175). The note with it: S. cerevisiae mlh1 rad18 strain growth inhibition, hits give high values. Summed up:
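Cells of a genetically altered yeast strain, deficient in DNA damage repair, were treated with compound. Their growth was then compared with that of vehicle-treated cultures to give inhibition.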

The mark [7] stands for this setting: at 5.0 µM (retest, dose inferred, filed as 0.5).
Setting [8] is: at 50.0 µM (retest, dose inferred, filed as 5.0).

For `CCCCCCc1ccc(O)c(Cl)c1`, the growth inhibition in assay [1] (setting [7]) was 0%; in assay [1] (setting [8]), 28%; in assay [1] (at 50.0 µM) it was 98.8% (active); in assay [2] (setting [7]), 0%; in assay [2] (setting [8]) it was 15%; in assay [2] (at 50.0 µM) it was 94% (active). Besides, the growth inhibition was -1% in assay [3] (setting [7]); 15% in assay [3] (setting [8]); 77.3% (active) in assay [3] (at 50.0 µM); -4% in assay [4] (setting [7]); -3% in assay [4] (setting [8]); 44.1% in assay [4] (at 50.0 µM). The growth inhibition was -5% in assay [5] (setting [7]); -8% in assay [5] (setting [8]); 57.4% in assay [5] (at 50.0 µM); 0% in assay [6] (setting [7]); 19% in assay [6] (setting [8]); 89.6% (active) in assay [6] (at 50.0 µM).
In the case of `C/C(=N\NC(=S)Nc1ccc([N+](=O)[O-])cc1)c1nc2ncccc2[nH]1`, the growth inhibition is -8% in assay [1] (setting [7]); 71% (active) in assay [1] (setting [8]); 72.3% (active) in assay [1] (at 50.0 µM); -22% in assay [2] (setting [7]); 89% (active) in assay [2] (setting [8]); 61% in assay [2] (at 50.0 µM). In addition, the growth inhibition in assay [3] (setting [7]) was -14%; in assay [3] (setting [8]), 70% (active); in assay [3] (at 50.0 µM) it was 62.2%; in assay [4] (setting [7]), 5%; in assay [4] (setting [8]), 93% (active); in assay [4] (at 50.0 µM) it was 67.2%. In addition, the growth inhibition was -35% in assay [5] (setting [7]); 95% (active) in assay [5] (setting [8]); 75.5% (active) in assay [5] (at 50.0 µM); 4% in assay [6] (setting [7]); 92% (active) in assay [6] (setting [8]); 60.1% in assay [6] (at 50.0 µM).
For `O=[N+]([O-])C1(CO)COC(CCc2ccccc2)OC1` (stereo not drawn), the growth inhibition in assay [1] (setting [7]) is -2%; in assay [1] (setting [8]), 5%; in assay [1] (at 50.0 µM) it was 67.7%; in assay [2] (setting [7]), 0%; in assay [2] (setting [8]), 3%; in assay [2] (at 50.0 µM) it was 78.2% (active). Moreover, the growth inhibition in assay [3] (setting [7]) was 2%; in assay [3] (setting [8]) it was 5%; in assay [3] (at 50.0 µM) it was 82.3% (active); in assay [4] (setting [7]) it was 2%; in assay [4] (setting [8]), 3%; in assay [4] (at 50.0 µM), 97.5% (active). The growth inhibition was -2% in assay [5] (setting [7]); -3% in assay [5] (setting [8]); 65.5% in assay [5] (at 50.0 µM); 0% in assay [6] (setting [7]); 3% in assay [6] (setting [8]); 98.4% (active) in assay [6] (at 50.0 µM).
For `CN(CCC1CCCCC1)CCC1CCCCC1`, the growth inhibition in assay [1] (setting [7]) is 21%; in assay [1] (setting [8]), 89% (active); in assay [1] (at 50.0 µM) it was 97.9% (active); in assay [2] (setting [7]), 9%; in assay [2] (setting [8]) it was 72% (active); in assay [2] (at 50.0 µM), 80.3% (active). Besides, the growth inhibition in assay [3] (setting [7]) is 35%; in assay [3] (setting [8]) it was 97% (active); in assay [3] (at 50.0 µM), 97.2% (active); in assay [4] (setting [7]), 14%; in assay [4] (setting [8]) it was 73% (active); in assay [4] (at 50.0 µM), 77.6% (active). The growth inhibition in assay [5] (setting [7]) is 30%; in assay [5] (setting [8]) it was 97% (active); in assay [5] (at 50.0 µM), 96.5% (active); in assay [6] (setting [7]) it was 11%; in assay [6] (setting [8]), 89% (active); in assay [6] (at 50.0 µM), 93.6% (active).
Consider `O=C(CCN1CCCCC1)N1CCc2c([nH]c3ccccc23)C1c1cccnc1` (stereo not drawn), for which the growth inhibition in assay [1] (setting [7]) is -8%; in assay [1] (setting [8]), 8%; in assay [1] (at 50.0 µM) it was 13.1%; in assay [2] (setting [7]), 1%; in assay [2] (setting [8]) it was 16%; in assay [2] (at 50.0 µM), 1.2%. Moreover, the growth inhibition is 0% in assay [3] (setting [7]); -8% in assay [3] (setting [8]); -5.35% in assay [3] (at 50.0 µM); 5% in assay [4] (setting [7]); 22% in assay [4] (setting [8]); -6.8% in assay [4] (at 50.0 µM). For the same compound, the growth inhibition is 4% in assay [5] (setting [7]); 46% in assay [5] (setting [8]); -0.3% in assay [5] (at 50.0 µM); 2% in assay [6] (setting [7]); -4% in assay [6] (setting [8]); -14.4% in assay [6] (at 50.0 µM).
In the case of `COc1cc(N=Nc2ccccc2)cc(/C=N/NC(N)=S)c1O`, the growth inhibition is -2% in assay [1] (setting [7]); 46% in assay [1] (setting [8]); 73.8% (active) in assay [1] (at 50.0 µM); 3% in assay [2] (setting [7]); 59% in assay [2] (setting [8]); 67.2% in assay [2] (at 50.0 µM). Moreover, the growth inhibition is 9% in assay [3] (setting [7]); 85% (active) in assay [3] (setting [8]); 88.8% (active) in assay [3] (at 50.0 µM); -9% in assay [4] (setting [7]); 37% in assay [4] (setting [8]); 78.8% (active) in assay [4] (at 50.0 µM). Besides, the growth inhibition in assay [5] (setting [7]) is 1%; in assay [5] (setting [8]), 61%; in assay [5] (at 50.0 µM), 58.3%; in assay [6] (setting [7]), 4%; in assay [6] (setting [8]), 73% (active); in assay [6] (at 50.0 µM), 90.8% (active).
